Screening results as filed in PubChem.
Sampled rows, rich in hits. Any-hit rate of the full collection: about 4.9%.
USP10 block: blocks human USP10 ubiquitin-rhodamine cleavage; purified USP10, Ub-rhodamine fluorescence, 60 min; inhibition, % at 20 µM; hit rate 1.1% among 47,000; AID 1645856
UCHL1 inh: human UCHL1 deubiquitinase inhibition; purified UCHL1, Ub-rhodamine cleavage fluorescence; hit rate 0.2% among 47,000; inhibition, % at 20 µM; P09936; AID 1645859
OTUD3 inh: inhibitors of human OTUD3 deubiquitinase; inhibition, % at 25 µM; hit rate 0.7% among 47,000; AID 1645858; Q5T2D3; purified OTUD3, Ub-rhodamine fluorescence, 2 h
Target sequence (Q5T2D3 whole entry, looked up): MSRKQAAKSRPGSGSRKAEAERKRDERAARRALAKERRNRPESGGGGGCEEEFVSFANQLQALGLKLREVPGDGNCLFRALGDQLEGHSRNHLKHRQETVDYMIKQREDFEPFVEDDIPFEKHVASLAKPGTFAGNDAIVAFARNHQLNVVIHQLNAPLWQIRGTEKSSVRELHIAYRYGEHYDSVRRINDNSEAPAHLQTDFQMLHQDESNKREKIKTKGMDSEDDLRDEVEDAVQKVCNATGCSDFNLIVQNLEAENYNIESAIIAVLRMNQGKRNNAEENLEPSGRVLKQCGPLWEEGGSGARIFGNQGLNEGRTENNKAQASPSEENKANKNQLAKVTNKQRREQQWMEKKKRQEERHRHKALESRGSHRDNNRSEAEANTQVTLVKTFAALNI
USP8 inh: blocks human USP8 ubiquitin-rhodamine cleavage. inhibition, % at 20 µM. hit rate 4.2% among 47,000. P40818. purified USP8, Ub-rhodamine cleavage fluorescence, 30 min
USP7 inh: blocks human USP7 ubiquitin-rhodamine cleavage | Q93009 | AID 1645854 | hit rate 0.3% among 47,000 | purified USP7, Ub-rhodamine cleavage fluorescence | inhibition, % at 20 µM
* marks the source's active call; other numbers are inactive results. Cut-off read from the data, not from the text of the source: active = inhibition above about 30%; inactive = the rest.

SMILES	USP10 block	UCHL1 inh	OTUD3 inh	USP8 inh	USP7 inh
CC1CCN(c2nc(F)c3c(c2F)S(=O)(=O)CCN3Cc2ccccc2)CC1	-1	5	5	92*	1
O=C(CCN1C(=O)c2cccnc2Sc2ccccc21)NCc1ccc2c(c1)OCO2	-5	-4	-8	-15	-2
O=C(Oc1ccccc1)c1cn(-c2ccccc2)nc1-c1cc2ccccc2oc1=O	3	-2	-2	0	2
O=C(Oc1coc(CSc2ncccn2)cc1=O)c1ccccc1Br	3	3	17	36*	-11
CC(C)c1nc(CN2CCOC(Cn3cccn3)C2)no1 (stereo not drawn)	-1	-2	0	-10	0
CCOC(=O)c1cc2c(ccn2C)n1Cc1ccc2ccccc2n1	-7	-12	-33	57*	-25
O=C(Nc1cccc(Cl)c1)N1CCC2(CC1)NC(=O)N(Cc1ccccc1)C2=O	2	2	-7	1	-53
O=C(Cn1c(=O)n(Cc2ccco2)c(=O)c2ccc(C(=O)NC3CCCC3)cc21)NCc1ccco1	20	6	15	45*	-2
Cn1nc(-c2ccccc2)c2cc(C(=O)N3CCOCC3)sc21	1	6	4	2	2
O=S(=O)(Nc1cccn2cnnc12)c1ccc2c(c1)CCCC2	-7	-14	-4	-12	-10
COc1cc2c(c(OC)c1OC)-c1ccc(NCc3ccccc3F)c(=O)cc1[C@@H](NC(C)=O)CC2	-4	-9	-37	-72	-10
COc1ccc(CN2CCCC23CCCN(C(=O)CCc2cccnc2)C3)cc1F (stereo not drawn)	-1	0	44*	-73	1
O=C(NCc1c(F)cccc1F)c1nc(-c2cnccn2)no1	0	-3	0	-23	-4
Cc1ccc(S(=O)(=O)c2cnc(SCC(=O)Nc3ccc(Cl)cc3)nc2N)cc1C	5	0	14	23	9
CCN1C[C@H]2C3(CCN(C(=O)Cc4ccc(OC)cc4)CC3)CC[C@@]2(C(=O)NC)C1	-4	2	6	-72	1
Cn1c2ccc(F)cc2c2ncn(Cc3ccc4c(c3)OCO4)c(=O)c21	4	5	9	32*	6
COc1ccc(C)cc1NC(=O)c1nc(C2CCC2)oc1C	4	-1	10	2	2
Cc1ccc(-c2cc3nc(Nc4ccc(C(N)=O)cc4)ccn3n2)cc1	-6	-3	-34	71*	-6
Nc1c(-c2nc(-c3ccccc3Cl)no2)nnn1-c1ccc(Cl)cc1	60*	12	4	94*	56*
COc1cccc(NC(=O)Cn2c(=O)n(CCCC(=O)NCc3ccco3)c(=O)c3ccccc32)c1	5	1	16	4	-1
COc1ccc(-c2cc3nc(NCCc4ccc(S(N)(=O)=O)cc4)ccn3n2)cc1	-5	1	-23	-63	-5
COc1ccc(N(C)C(=O)c2cc3c(=O)n(C)c4ccccc4n3n2)cc1	-5	1	-9	82*	-5
O=C(CSc1n[nH]c(-c2cc(Br)ccc2O)n1)NCCc1ccccc1	17	5	11	81*	-14
O=C(Cn1cnc(-c2noc(-c3cccc(F)c3)n2)c1)Nc1ccccc1	27	6	-3	65*	5
Cc1ccc(CN2CCc3oc(C)c(C(=O)NCC4CCCO4)c3C2)cc1 (stereo not drawn)	-15	-4	-16	-19	-3
SMILES	USP10 block	UCHL1 inh	OTUD3 inh	USP8 inh	USP7 inh
COc1cc(C(C)=O)ccc1Oc1nc(CN2CCOCC2)nc2scc(-c3ccccc3)c12	-6	-2	-11	-6	-3
CCCN1CCN(C(=O)c2cnc(NCc3ccc4c(c3)OCO4)nc2C)CC1	-4	-2	-4	-8	-1
COc1cccc(Cc2nsc(N3CCCC(C(=O)O)C3)n2)c1 (stereo not drawn)	3	3	10	-2	4
O=C(NCc1ccco1)c1ccc2c(=O)n(Cc3ccco3)c(=O)[nH]c2c1	2	4	15	1	-13
COc1ccc(NC(=O)c2nnc(C(=O)NCCN3CCCCCC3)s2)cc1	10	6	34*	-6	3
CNC(=O)c1cc2nc(N(C)C)n(-c3ccc(F)cc3)c2s1	-5	5	3	89*	-5
O=C(/C=C/c1c(F)cccc1Cl)N1CCc2ccccc2C1	9	6	30	93*	0
O=C(CCCn1c(=O)[nH]c2cc(Cl)ccc2c1=O)N1CCc2ccccc2C1	4	1	13	69*	-11
O=C(O)c1nn(Cc2cc(F)cc3c2OC(c2ccccc2)OC3)c(=O)c2ccccc12 (stereo not drawn)	-7	-2	-13	12	-23
O=C(Nc1cccc(Br)c1)c1cc(-c2cccnc2)n[nH]1	37*	11	20	98*	28
CS(=O)(=O)n1nc(NCc2ccc(F)cc2)nc1NCc1ccc(F)cc1	3	2	33*	6	-101
Cc1ccc(C(=O)Nc2ccc3nccnc3c2)cc1	0	0	6	-1	2
Nc1nc(-c2ccc3c(c2)CC(=O)N3)cs1	-3	-1	-8	-102	-33
CC(C(=O)Nc1ccc(F)cc1)n1cnc2nc(N3CCCCC3)ncc2c1=O (stereo not drawn)	-4	-1	-57	32*	-7
O=C(CCc1nnc2ccc(N3CCCC3)nn12)N1CCOCC1	1	3	8	22	3
COCCCNC(=O)c1ccc(-c2ccc(N3CCCCC3)nc2)cc1	12	1	15	37*	-9
COc1cccc(N2CCN(Cc3nnc(-c4ccc(F)cc4)o3)CC2)c1	-5	-7	-103	-80	-9
COc1ccc(N2CCN(C(=O)c3cnc(N4CCN(C)CC4)nc3C)CC2)cc1	-1	-3	-1	-13	-1
Cc1cc(N2CCCC2c2cncc(-c3nccn3C)n2)ncn1 (stereo not drawn)	-7	-3	-9	-35	0
COc1ccc(OCc2nn3c(-c4ccccc4Cl)nnc3s2)cc1	14	0	14	-28	4
CN(C)c1ccc(C2C3=C(CC(C)(C)CC3=O)Nc3ccccc3N2C(=O)Cc2ccc(Cl)cc2)cc1 (stereo not drawn)	-4	4	-13	31*	-1
O=C(COc1cccc(-c2noc(-c3ccc([N+](=O)[O-])cc3)n2)c1)Nc1ccccc1	22	-2	0	9	7
O=C(c1ccc(F)cc1)N1CCC2(CC1)CCN(c1cncnc1)C2=O	0	2	7	-21	2
COc1cc2c(cc1OC)CN(C(=O)C(NC(=O)c1ccccc1)C(C)C)CC2 (stereo not drawn)	-2	3	1	53*	1
CNc1nc(C2CCCN(C(=O)c3cc(C4CC4)on3)C2)nc2c1CCN(C)C2 (stereo not drawn)	-3	-1	-37	36*	-10
Cc1cc(F)ccc1NC(=O)C1CCN(c2cnc(N3CCCCC3)nc2)CC1	-4	-1	4	31*	-8
